According to the supplement of paper PMC11732987, “Enantioselective OTUD7B fragment discovery through chemoproteomics screening and high-throughput optimisation” (Communications Chemistry, 2025):

biological target: T1, USP38 (UniProt Q8NB14); test: log2 ratio of Biotin-Ahx-Ub-VS probe labelling (compound/DMSO); higher = less target engagement, active = hit call of the paper (q ≤ 0.05, log2 ratio ≤ -1); details: compound concentration: 50uM; treatment time: 3 h
T1 sequence (whole entry): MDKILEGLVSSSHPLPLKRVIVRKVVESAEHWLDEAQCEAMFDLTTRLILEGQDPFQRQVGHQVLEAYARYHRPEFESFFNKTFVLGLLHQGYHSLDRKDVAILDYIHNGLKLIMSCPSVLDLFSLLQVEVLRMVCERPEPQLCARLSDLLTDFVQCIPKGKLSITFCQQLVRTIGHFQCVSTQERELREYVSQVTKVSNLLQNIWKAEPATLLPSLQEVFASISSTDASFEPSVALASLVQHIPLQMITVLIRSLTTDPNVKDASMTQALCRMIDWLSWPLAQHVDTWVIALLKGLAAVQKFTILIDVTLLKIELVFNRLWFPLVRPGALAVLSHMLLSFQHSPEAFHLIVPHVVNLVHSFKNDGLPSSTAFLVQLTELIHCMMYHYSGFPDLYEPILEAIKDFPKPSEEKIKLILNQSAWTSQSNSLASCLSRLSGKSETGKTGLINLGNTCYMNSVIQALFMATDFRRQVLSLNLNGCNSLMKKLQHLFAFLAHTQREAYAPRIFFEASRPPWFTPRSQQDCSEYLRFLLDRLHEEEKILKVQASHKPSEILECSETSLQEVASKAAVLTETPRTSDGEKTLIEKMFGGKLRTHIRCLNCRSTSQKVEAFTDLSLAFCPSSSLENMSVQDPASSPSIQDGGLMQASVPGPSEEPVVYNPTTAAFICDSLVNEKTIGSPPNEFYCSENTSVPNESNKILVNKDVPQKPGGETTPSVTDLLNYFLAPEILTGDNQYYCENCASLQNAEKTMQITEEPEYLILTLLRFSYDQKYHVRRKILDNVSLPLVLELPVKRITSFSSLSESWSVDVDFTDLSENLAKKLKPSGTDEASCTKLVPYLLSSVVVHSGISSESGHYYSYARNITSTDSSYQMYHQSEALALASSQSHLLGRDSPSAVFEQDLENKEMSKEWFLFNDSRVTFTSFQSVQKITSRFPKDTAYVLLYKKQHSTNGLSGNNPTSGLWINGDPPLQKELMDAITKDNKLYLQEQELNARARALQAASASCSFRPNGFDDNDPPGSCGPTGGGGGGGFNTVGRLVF
Procedure: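 Round 2 competitive ABPP in HEK293T lysate. Compounds were tested at 50 and 200 µM for 3 h, followed by Biotin-Ahx-Ub-VS enrichment and diaPASEF LC-MS/MS. Values are the average log2 ratio (compound/DMSO) from an unpaired t-test (n=3 treated, n=26 DMSO).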

log2 ratio of Biotin-Ahx-Ub-VS probe labelling, inactive:
Cl.Cn1ncc2c1CCCC2NC(=O)CCl (configuration not stated) 0.328
O=C(CCl)NC1CCOc2ccccc21 (configuration not stated) 0.0839
COc1cccc(CN(C)C(=O)CCl)c1 0.0582
CCC1c2ccsc2CCN1C(=O)CCl (configuration not stated) 0.124
CN1c2ccccc2C(NC(=O)CCl)CS1(=O)=O (configuration not stated) -0.19
Cl.O=C(CCl)N1CCc2ncncc2C1 -0.214

same assay, conditions: compound concentration: 200uM; treatment time: 3 h

log2 ratio of Biotin-Ahx-Ub-VS probe labelling, inactive:
Cl.Cn1ncc2c1CCCC2NC(=O)CCl (configuration not stated) -0.153
O=C(CCl)NC1CCOc2ccccc21 (configuration not stated) -0.0989
COc1cccc(CN(C)C(=O)CCl)c1 -0.322
CCC1c2ccsc2CCN1C(=O)CCl (configuration not stated) -0.277
CN1c2ccccc2C(NC(=O)CCl)CS1(=O)=O (configuration not stated) -0.231
Cl.O=C(CCl)N1CCc2ncncc2C1 -0.296
